L3MBTL1 inh – L3MBTL1 (human) inhibition | 230,000 compounds, 0.66% hits | Q9Y468 | Potency, µM (doses to about 57.1 µM), for the others: at the highest dose activity, negative = inhibition, actives largely listed as inhibitors | AlphaScreen L3MBTL1–H3K9me1 peptide binding; further: nearly all actives have a fitted effect of over 60% in size
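Displacement of a biotinylated histone H3(1-15) peptide monomethylated at Lys9 (75 nM) from L3MBTL1 (50 nM) was measured by AlphaScreen after a 30 min room-temperature compound incubation; cefsulodin titration served as intraplate control.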
WRN helicase inh – inhibitors of human WRN helicase; WRN helicase unwinding, fluorescent forked duplex, kinetic; Potency, µM (top dose mostly 114 µM), for inactives: at the highest dose activity change, negative = inhibition, most hits filed as inhibitors; 360,000 compounds, 0.46% hits; further: nearly all actives have a fitted effect of over 55% in size
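Fluorescence dequenching readout, ex 525 nm/em 598 nm, kinetic mode: forked duplex DNA (100 nM final) with adjacent fluorophore and quencher unwound by WRN (20 nM final) with 2 mM ATP. Compound preincubation 15 min, room temperature.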
BLM helicase inh – inhibitors of human Bloom syndrome helicase BLM; recombinant BLM DNA unwinding, fluorescence dequenching; Potency, µM (series often up to 56.1 µM), inactives show at the highest dose activity change, negative = inhibition, actives largely listed as inhibitors; 350,000 compounds, 0.2% hits;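 further: plate controls were vehicle for no effect and no enzyme for full effect; nearly all actives have a fitted effect of over 35% in size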
Target sequence (P54132 whole entry, looked up): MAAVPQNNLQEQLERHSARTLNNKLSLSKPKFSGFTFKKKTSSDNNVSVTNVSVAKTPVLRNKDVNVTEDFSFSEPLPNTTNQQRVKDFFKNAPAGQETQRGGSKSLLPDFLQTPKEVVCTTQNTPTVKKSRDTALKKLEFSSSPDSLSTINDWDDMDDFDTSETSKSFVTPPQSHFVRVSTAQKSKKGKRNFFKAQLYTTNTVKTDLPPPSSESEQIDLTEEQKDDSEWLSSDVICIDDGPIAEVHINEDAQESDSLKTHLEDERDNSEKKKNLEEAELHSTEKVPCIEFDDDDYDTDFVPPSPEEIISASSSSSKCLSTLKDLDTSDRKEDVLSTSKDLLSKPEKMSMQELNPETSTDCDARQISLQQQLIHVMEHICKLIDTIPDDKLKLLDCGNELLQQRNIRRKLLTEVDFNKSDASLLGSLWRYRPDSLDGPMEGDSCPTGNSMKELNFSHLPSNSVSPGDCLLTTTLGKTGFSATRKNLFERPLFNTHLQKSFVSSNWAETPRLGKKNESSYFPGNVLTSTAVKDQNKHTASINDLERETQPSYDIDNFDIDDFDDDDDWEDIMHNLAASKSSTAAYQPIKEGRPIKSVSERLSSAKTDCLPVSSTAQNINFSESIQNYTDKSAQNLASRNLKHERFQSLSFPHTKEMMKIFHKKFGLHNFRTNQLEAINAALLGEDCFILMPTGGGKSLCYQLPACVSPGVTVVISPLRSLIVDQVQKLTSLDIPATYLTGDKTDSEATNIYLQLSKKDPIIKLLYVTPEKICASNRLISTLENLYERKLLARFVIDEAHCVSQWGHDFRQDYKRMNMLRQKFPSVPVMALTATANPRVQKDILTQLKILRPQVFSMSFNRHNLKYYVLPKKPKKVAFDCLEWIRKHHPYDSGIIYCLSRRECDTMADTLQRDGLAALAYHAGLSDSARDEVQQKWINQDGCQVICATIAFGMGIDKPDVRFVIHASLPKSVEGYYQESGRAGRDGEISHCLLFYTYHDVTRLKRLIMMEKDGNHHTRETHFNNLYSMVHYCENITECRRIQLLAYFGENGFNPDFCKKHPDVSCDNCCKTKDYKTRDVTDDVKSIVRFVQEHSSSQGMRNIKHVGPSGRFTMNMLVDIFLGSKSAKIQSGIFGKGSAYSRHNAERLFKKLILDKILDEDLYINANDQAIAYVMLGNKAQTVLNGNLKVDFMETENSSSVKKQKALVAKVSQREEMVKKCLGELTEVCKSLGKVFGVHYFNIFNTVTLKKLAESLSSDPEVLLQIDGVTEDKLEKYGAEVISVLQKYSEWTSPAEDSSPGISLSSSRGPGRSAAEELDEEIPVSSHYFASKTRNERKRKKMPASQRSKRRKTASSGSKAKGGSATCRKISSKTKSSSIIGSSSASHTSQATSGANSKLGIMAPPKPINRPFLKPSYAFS
RECQ1 inh – RECQ1 (human) helicase inhibition; P46063; RECQ1 DNA unwinding, red fluorescence kinetic read; Potency, µM (top dose mostly 57.3 µM), for the others: at the highest dose activity, negative = inhibition, actives largely listed as inhibitors; 240,000 compounds, 0.54% hits; AID 2549;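 further: plate controls were vehicle for no effect and no enzyme for full effect; nearly all actives have a fitted effect of over 30% in size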
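RECQ1T1 50 nM; forked duplex (20 bp + 30-nt ss tails) 200 nM, ATP 2 mM final; pH 8.0, 2 mM MgCl2, 2.5 ug/ml poly(dI-dC); 15 min compound preincubation; discontinuous kinetic read over 2 h at RT.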
APE1 inh-1 – inhibitors of human APE1 endonuclease; P27695; recombinant APE1, TAMRA/BHQ-2 abasic DNA cleavage fluorescence; Potency, µM (series often up to 65.8 µM), inactives show top-dose activity change, negative = inhibition, usual class: inhibitors; 350,000 compounds, 0.35% hits; AID 2517;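 further: plate controls were vehicle for no effect and reference inhibitor for full effect; nearly all actives have a fitted effect of over 55% in size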
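Step 1: APE1 (0.75 nM) with compound, 15 min RT. Step 2: add 50 nM fluorophore/quencher THF duplex. Step 3: three fluorescence reads 60 s apart (525/598 nm); read 3 minus read 1 = reaction progress.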
FEN1 inh – blocks human flap endonuclease 1. Recombinant FEN1 flap cleavage, fluorescence, 15 min. P39748. Potency, µM (doses to about 114 µM), without a hit: top-dose activity change, negative = inhibition, actives largely listed as inhibitors. 390,000 compounds, 0.35% hits; further: nearly all actives have a fitted effect of over 65% in size
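With each library titrated from low to high concentration, compounds met 10 nM FEN1 for 15 min at room temperature before 50 nM substrate was added; readings at 0 and 15 min fed four-parameter Hill curve fits.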
APE1 dye cs – counter-screen for APE1 inhibitors: DNA dye displacement. AID 2564. 480 compounds, 7% hits. DNA fluorescent dye displacement counterscreen, fluorescence. Potency, µM (doses to about 28.5 µM), without a hit: at the highest dose activity change, negative = inhibition, most hits filed as inhibitors. shares compounds with APE1 inh-1;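 further: loss of thiazole orange fluorescence as the dye is displaced from duplex DNA; 0% = ThO with dsDNA and no compound and -100% = ThO without dsDNA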
EndoIV counter – Endo IV (E. coli) inhibition counter-screen; shares compounds with APE1 inh-1; E. coli Endo IV, fluorogenic AP-site DNA cleavage; Potency, µM (top dose mostly 27.1 µM), inactives show at the top dose activity change, negative = inhibition, hits mostly inhibitors; 560 compounds, 4% hits; AID 2565;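 further: plate controls were uninhibited enzyme wells for no effect and no enzyme buffer wells for full effect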
APE1 inh-2 – APE1 (human) endonuclease inhibition, confirmation; shares compounds with APE1 inh-1; purified APE1, fluorogenic abasic-site DNA cleavage; Potency, µM (top dose mostly 57.1 µM), for the others: at the top dose activity change, negative = inhibition, actives largely listed as inhibitors; 750 compounds, 44% hits; AID 2572; further: nearly all actives have a fitted effect of over 30% in size
APE1 FP inh – APE1 (human) DNA binding inhibition, fluorescence polarization | shares compounds with APE1 inh-1 | APE1 binding to TAMRA-labelled double-stranded DNA, fluorescence polarization displacement | Potency, µM (highest dose often 28.5 µM), inactives show at the highest dose activity, negative = inhibition, usual class: inhibitors | 480 compounds, 7% hits | AID 2573
An asterisk follows results filed as active; i = inactive; ? = inconclusive; . = no result given; ! = a repeat was not active; [ ] = another dose, or the depositor's remark. Hits are enriched below; roughly 1% of the tested compounds scored in any of these assays. The call rests on the fitted dose curve; in most records, active means well fitted curve in the direction sought with a large enough effect; inconclusive means small, poorly fitted or top-dose-only effect, or another doubt; inactive means no such curve, though single readings can be large; an effect the other way counts as inactive or inconclusive. Unless noted, on the % scale 0 is the no-effect control and ±100 the full control effect; potency means the concentration at half of the fitted maximal effect.

SMILES	L3MBTL1 inh	WRN helicase inh	BLM helicase inh	RECQ1 inh	APE1 inh-1	FEN1 inh	others
CCOc1ccccc1N1C(=O)NC(=O)/C(=C/c2ccc3c4c(cccc24)CC3)C1=O	-2%	50µM*	-3%	-4%	-2%	13%
Oc1cc[c]([Hg][Cl])cc1	.	.	4%	.	.	.
N#CC(=Cc1ccc(O)c(O)c1)C(N)=S	.	.	.	?	?	.	EndoIV counter=-8%[57.1 µM];APE1 inh-2=-25%
CCN(CC)CCCCN1c2ccccc2Oc2ccc(Cl)cc21	.	.	0%	6%	2%	.
NP(=O)(OCCCc1ccccc1)Oc1ccccc1Cl (stereo not given)	2%	3%	0%	.	10%	-13%
Oc1cc(O)c2c(c1)OC(c1cc(O)c(O)c(O)c1)C(O)C2 (stereo not given)	.	.	-27%	35µM*	10µM*	.	EndoIV counter=16%[57.1 µM];APE1 inh-2=5µM*
CC(=O)O.CC(=O)O.[Cd]	.	.	?	?	4µM*	.
Cc1ccc2c(c1Cl)NC(C(=O)O)C1CC(Sc3ccccc3[N+](=O)[O-])C(Cl)C21 (stereo not given)	.	-9%[11.6 µM]	-16%	-28%	-4%	?
O=C(N/N=C/C1C(=O)NC(=S)N(c2ccccc2)C1=O)c1cc(Br)c(O)c(Br)c1 (stereo not given)	13µM*	79µM*	1%	?	-4%	-9%
Cc1cc(C=C2C(=O)N(C)C(=S)N(C)C2=O)c(C)n1-c1cccnc1	-11%	?	18µM*	-4%	-4%	5%
COc1cc(N2CCOCC2)ccc1/C=C1\C(=O)NC(=O)N(C2CCCCC2)C1=O	?	79µM*	0%	-17%	-3%	-2%
Cc1ccc(N2C(=O)NC(=O)/C(=C\c3cnc(-c4ccccc4)nc3)C2=O)cc1	1%	?	7%	-3%	7%	-2%
CN[C@H]1C[C@H]2O[C@@](C)([C@H]1OC)n1c3ccccc3c3c4c(c5c6ccccc6n2c5c31)C(=O)NC4	-17%	.	-8%	28µM*	?	.
Cc1ccc([N+](=O)[O-])cc1C	.	.	.	3%	16%	.
O=C1C=C(N2CC2)c2ccccc2C1=O	.	45µM*	.	.	.	.
NC[C@@H]1O[C@H](OC2[C@@H](CO)O[C@@H](OC3[C@H](O)[C@H](N)C[C@H](N)[C@H]3OC3O[C@H](CO)[C@@H](O)[C@H](O)[C@@H]3N)[C@H]2O)C(N)[C@H](O)[C@@H]1O (stereo not given in full)	.	.	3%	.	.	.
N#CC1=C(N)Oc2c(c(=O)oc3ccccc23)C1c1ccc([N+](=O)[O-])o1 (stereo not given)	?	?	-3%	i	35µM*	50µM*
Cc1cccc(N2C(=O)NC(=O)/C(=C/c3cc4c(cc3[N+](=O)[O-])OCO4)C2=O)c1	.	50µM*	0%	0%	1%	-33%
Cc1ccc(C(=O)Nc2ccccc2)cc1S(=O)(=O)N1CCCC1	.	.	-5%	.	.	2%
O=C(O)/C=C\C(=O)O	-2%	2%	.	-8%	-13%	-15%
Cc1cc(SCc2sc(-c3ccc(C(F)(F)F)c(F)c3)nc2C)ccc1OCC(=O)O	.	.	-17%	-30%	-3%	.
CCCCn1c(=O)c(C=Nc2ccc(Cl)cc2)c(O)n(Cc2ccco2)c1=O	-8%	-6%	-15%	-26%	?	-3%
CCCc1cc2c(n1Cc1cccc(Cl)c1)C(C)C1CN(C(=O)c3ccccc3)C(C)(C(=O)OC)C21 (stereo not given)	.	.	-12%	3%	3%	.
O=C1NC(=O)N(Cc2cccs2)C(=O)/C1=C/c1ccc(N2CCOCC2)cc1	.	56µM*	0%	-7%	1%	5%
CCc1ccc(N2NC(=O)/C(=C/C=C/c3ccco3)C2=O)cc1	-10%	?	-15%	-11%	2%	-16%
SMILES	L3MBTL1 inh	WRN helicase inh	BLM helicase inh	RECQ1 inh	APE1 inh-1	FEN1 inh	others
N#CCBr	.	.	.	-14%	-3%	.
Cc1ccc2nc3sc(=O)sc3nc2c1	.	.	-18%	15%	0%	.
CC1Cc2ccccc2N1NC(=O)c1ccc(Cl)c(S(N)(=O)=O)c1 (stereo not given)	-7%	4%	-8%	-5%	2.2µM*!	-8%	APE1 dye cs=1%[57.1 µM];EndoIV counter=18%[57.1 µM];APE1 inh-2=-10%;APE1 FP inh=8%[57.1 µM]
CCCCn1c(NC(=O)c2ccc(Br)o2)c(C(=O)OCC)c2nc3ccccc3nc21	-24%	?	22µM*	-1%	6%	-16%
O=C(O)c1cccc2c1NC(c1cccc([N+](=O)[O-])c1)C1CC(Sc3ccccc3[N+](=O)[O-])C(Cl)C21 (stereo not given)	20µM*	-32%	-29%	i	-10%	-26%
CN(C)[C@@H]1C(=O)C(C(N)=O)=C(O)[C@@]2(O)C(=O)C3=C(O)c4c(O)ccc(Cl)c4[C@@](C)(O)C3C[C@@H]12 (stereo not given in full)	?	-9%[57.1 µM]	-3%	-11%	-3%	45µM*
COC(=O)C1(O)CC2OC1(C)n1c3ccccc3c3c4c(c5c6ccccc6n2c5c31)C(=O)NC4 (stereo not given)	.	.	3%[12.4 µM]	-5%[11.5 µM]	-6%[12.4 µM]	.
CCN1C(=O)NC(=O)/C(=C\c2ccc(N3CCOCC3)cc2OC)C1=O	-7%	.	-1%	-15%	?	.
ClC1=C(Cl)[C@]2(Cl)[C@@H]3[C@H]4C[C@H]([C@@H]5O[C@H]45)[C@@H]3[C@@]1(Cl)C2(Cl)Cl	.	.	.	.	4%	.
O=C(O)C(Br)Br	.	.	.	35µM*	12%	.
N=C1/C(=C\c2ccc(OC(=O)c3ccccc3Cl)cc2)C(=O)N=C2SC(N3CCOCC3)=NN12	.	?	-30%	.	13%	?

Source: PubChem BioAssay (National Center for Advancing Translational Sciences (NCATS))
